In all, about 330,000 compounds went through this assay and about 4,400 (1.3%) were called active.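 The calls were made as follows: active = growth inhibition of the mutant yeast at or above 50%; inactive = the rest.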 For the sample, actives were picked, then their nearest neighbours and some compounds at random.

The nature of this experiment: growth inhibition of tim23-1 ts yeast – luminescence, uHTS, primary screen (AID 463212).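 Also: temperature-sensitive mutant grown at 25 °C; plate controls were DMSO-treated mutant yeast for no effect and medium wells lacking yeast for full effect.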 The conditions noted are these: S. cerevisiae tim23-1 growth, BacTiter-Glo luminescence, 24 h; at 20 µM; stronger effect = higher value.
Consider `COc1ccc(C(=O)Nc2ccccc2C(=O)N2CCN(c3ccccc3)CC2)cc1`, for which the inhibition (usually the drop in the measured response relative to a control, in per cent) is 35.2% (inactive).

Consider `Cc1ccccc1OCC(=O)Nc1ccc2c(c1)ncn2C`, for which the inhibition was 20% (inactive). `Cc1ccc(NN=C2C(=O)OC(C)(C)OC2=O)c(C)c1`: the inhibition is -2.58% (inactive). With `Cc1ccc(N=Cc2c(O)cc(C)oc2=O)c(C)c1`, the inhibition was 96.2% (active). For the compound `COC(=O)CNS(=O)(=O)c1ccc(Cc2ccc(S(=O)(=O)NCC(=O)OC)cc2)cc1`, the inhibition was 31.2% (inactive).

On to `Cn1nnc2cc(C(=O)NCCC3=CCCCC3)ccc21`, for which the inhibition was -1.3% (inactive). Turning to `C(=N\Nc1ccc2ccccc2n1)/c1ccc2c(c1)OCO2`, the inhibition was 18.7% (inactive). Consider `CCOc1ccc(C(=O)Nc2cccc(SC)c2)cc1`, for which the inhibition is 10.1% (inactive).

Turning to `Nc1nonc1-n1nnc(C(=O)N/N=C/c2c[nH]c3ccccc23)c1-c1ccccc1`, the inhibition was 14.8% (inactive).

On to `Cc1oc2c(c1C(=O)N1CCOCC1)C(=O)c1ccccc1C2=O`, for which the inhibition is 69% (active).

For the compound `COc1ccc(-n2cnc3cc(C(=O)NC4CCCC4)ccc32)cc1`, the inhibition is 17.7% (inactive). As for `CC(C)=C1SC(N2CCN(c3cccc(C)c3)CC2)=NC1=O`, the figure is 14.1% (inactive).

`O=c1c2ccccc2nc2n1C(CSCc1cccc(C(F)(F)F)c1)CS2` (centres undefined): the inhibition is 14.7% (inactive).

In the case of `CC[C@]1(C(=O)OC)[C@H]2C(=O)N(Cc3ccccc3)C(=O)[C@H]2[C@H]2CN=C(SCc3ccc(Cl)cc3)N21`, the inhibition was 53.5% (active). On to `CCCc1[nH]nc2c1C(c1ccc(Br)s1)C(C#N)=C(N)O2` (centres undefined), for which the inhibition is 86.6% (active).

In the case of `Cc1cccc(NC(=O)c2ccc3ccccc3n2)n1`, the inhibition was 26.7% (inactive). On to `O=C1CCC[C@@H]2CC(N3CCCCC3)C[C@@H]3CCN1[C@H]23` (some centres undefined), for which the inhibition is 29.3% (inactive).

As for `Nc1nc(SCC(=O)Nc2ccc(Cl)cc2C(F)(F)F)n[nH]1`, the inhibition is 3.1% (inactive).

`CCc1nc2sc(C(=O)O)c(N)c2c2c1CCCC2`: the inhibition is -17.3% (inactive). As to `Nn1c(SCC(=O)NC2CCCc3ccccc32)nnc1C1CC1` (centres undefined), the inhibition was 2.69% (inactive). For `CC(=O)Nc1cccc(Nc2nc(-c3cccs3)nc3ccccc23)c1` the value was 39.4% (inactive).

Consider `O=C(COC(=O)CNC(=O)C1CCCCC1)Nc1cccc(F)c1`, for which the inhibition was 17.5% (inactive). For `C[C@@H]1C(c2ccc(F)cc2)=NN(c2ccc(Br)cc2)[C@H]1C(=O)N1CCOC1=O` the value was 61.2% (active); for `CC(=O)N1c2ccc(S(=O)(=O)N3CCCC(C(=O)Nc4cccc(F)c4)C3)cc2CC1C` (centres undefined), 19.4% (inactive). Take `Cc1ccc(NC(=O)CSc2cccc3cccnc23)c(C)c1`: the inhibition is 19.5% (inactive). For `CCCc1nc2c(c(=O)c3ccccc3n2C)c(=O)n1C1CCCCCC1` the value was 59.8% (active); for `Oc1cccc(/C=N/Nc2ccc(Cl)nn2)c1O`, 24.4% (inactive); for `O=C(NCc1nnc(SCC(=O)N2CCCc3ccccc32)o1)c1ccccc1F`, 19.1% (inactive).

With `Cc1ccc(CS(=O)(=O)c2ncc(Cl)c(C(=O)Nc3nnc(C)s3)n2)cc1`, the inhibition is 18.2% (inactive). For `CCN1CCc2nc(NC(=O)c3cc(F)c(F)cc3Cl)sc2C1` the value was 4.64% (inactive). `NC(=O)C1CCN(C(=O)c2cn(-c3ccccc3)nc2-c2cccnc2)CC1`: the inhibition was -6.01% (inactive). Consider `O=C(/C=C/c1cccc(C(F)(F)F)c1)N1CCN(c2ccccn2)CC1`, for which the inhibition is 37.6% (inactive). With `COc1ccc(N2C(=O)CC(Sc3n[nH]c(-c4ccc(C)cc4)n3)C2=O)cc1` (centres undefined), the inhibition was 28.8% (inactive). As for `Cc1ccc2nc(N3CCN(C(=O)c4ccco4)CC3)sc2c1`, the figure is 26.4% (inactive); as for `Cc1nc2cc(S(=O)(=O)C(F)(F)F)ccc2s1`, -1.26% (inactive); as for `COc1ccc(C(c2nnnn2C2CCCCC2)N2CCN(c3ccccc3F)CC2)cc1` (centres undefined), 14.3% (inactive). For `O=C(c1cnn2ccccc12)N1CCc2ccccc21` the value was 5.86% (inactive). Consider `CCOc1cc(NC(=O)c2ccccc2C(=O)O)c(OCC)cc1NC(=O)c1ccccc1F`, for which the inhibition is 53% (active). As for `COc1cccc(C2=CC(=O)C[C@H](c3ccc(OC)c(OC)c3)C2)c1`, the inhibition was 29% (inactive). For `Cc1ccc(C(=O)OC2=CC(=O)CC(C)(C)C2)cc1` the value was 52.8% (active); for `CN(C)S(=O)(=O)N1CCN(c2ccc([N+](=O)[O-])cc2)CC1`, 9.07% (inactive); for `COc1ccc2c(c1)O/C(=C\c1ccccc1O)C2=O`, 0.978% (inactive). As for `C/C(=N/NC(=O)c1cc(Cl)ccc1O)C12CC3CC(CC(C3)C1)C2`, the figure is 54.5% (active).

In the case of `CC1=C(C(=O)OCC2CCCCC2)C(c2ccc(F)cc2)NC(=O)N1` (centres undefined), the inhibition is 23.5% (inactive). For `COc1cc(Br)cc(/C=N/c2ncn[nH]2)c1O` the value was 72.2% (active); for `Cc1cccc(C)c1NC(=O)CSc1nnc(-c2ccccc2)n1Cc1ccc2c(c1)OCO2`, 3.97% (inactive).

In the case of `Cc1nc2sc(C(=O)c3ccccc3)c(N)c2c2c1CCCC2`, the inhibition was 51.8% (active). On to `CCc1cccc(NC(=O)CCCN2C(=O)C(c3ccccc3)Oc3cccnc32)c1` (centres undefined), for which the inhibition is 35.3% (inactive). For `CCc1[nH]nc(C(=O)N2CCCC(CNS(=O)(=O)c3cccs3)C2)c1C` (centres undefined) the value was 0.752% (inactive). With `O=C(Nc1cccc(F)c1)NC1CCCCCCC1`, the inhibition is 50.3% (active). As for `O=C(CNC(=O)c1ccc(-c2ccccc2)cc1)OCc1ccc(Cl)cc1`, the figure is -7.6% (inactive); as for `O=C(Nc1ccc(Br)cn1)c1ccc([N+](=O)[O-])o1`, 43.4% (inactive); as for `Cc1c(C)c2ccc(OCC(=O)N3CCN(c4cccc(Cl)c4)CC3)cc2oc1=O`, -6.57% (inactive). For `COc1cc(/C=C(\C#N)c2nc3ccccc3[nH]2)ccc1O` the value was 56.4% (active); for `CCN(CC)S(=O)(=O)c1ccc(CNC(=O)CN2C(=O)NC3(CCc4ccccc43)C2=O)cc1` (centres undefined), 9.27% (inactive); for `Clc1ncn(CCOc2ccccc2)c1Cl`, -4.79% (inactive).

Take `CCCc1[nH]nc2c1C(c1ccc(OC)c(Cn3nc(C)c(Br)c3C)c1)C(C#N)=C(N)O2` (centres undefined): the inhibition is 0.046% (inactive). As for `CCOc1ccc(C(c2c(C)[nH][nH]c2=O)c2c(C)[nH][nH]c2=O)cc1OCC`, the figure is 54.5% (active); as for `O=C(COC(=O)C1CCCO1)Nc1nc(-c2ccc(F)cc2)cs1` (centres undefined), 11.2% (inactive); as for `CCOC(=O)C[C@H]1c2ccc(C(F)(F)F)cc2S(=O)(=O)N1c1ccccc1`, 33.9% (inactive). For `COc1ccc(NC(=O)NNC(=O)COc2cc(C)c(Cl)c(C)c2)c(OC)c1` the value was -17.4% (inactive); for `O=C(Nc1ccccc1)c1ccc2c(c1)OCCCO2`, 51% (active); for `COc1ccc(NC(=O)/C(C#N)=C\c2cc(OC)c(OCc3ccc(C(=O)O)cc3)cc2Br)cc1`, 20.5% (inactive). Regarding `N/C(=N\OC(=O)CCc1ccccc1)c1ccc(Cl)cc1`, the inhibition is 73.6% (active). As for `S=C(Nc1ccc(Br)cc1Cl)N1CCC2(CC1)OCCO2`, the figure is 20.7% (inactive); as for `CCCCn1c(=S)[nH]c2ccccc2c1=O`, 43.6% (inactive). With `O=C(c1cc(-c2cccc(O)c2)on1)N1CCc2ccccc2C1`, the inhibition is 50.3% (active). As for `CSc1ccccc1-c1nnc(-c2ccc(Cl)cc2)o1`, the figure is 21.3% (inactive); as for `COc1cc(OC)c(NS(=O)(=O)c2cn(C)cn2)cc1Cl`, -16.4% (inactive); as for `CC(C)(C)Nc1nc(-c2ccccn2)nc2ccccc12`, -51.4% (inactive).

With `Cc1cc(C(=O)N/N=C\C(Br)=C\c2ccccc2)c(C)o1`, the inhibition is 55.9% (active). In the case of `COc1ccc(/C(N)=N/OC(=O)Oc2ccccc2)cc1`, the inhibition was 14.8% (inactive). Turning to `CCN(C(=O)c1cc([N+](=O)[O-])ccc1NCc1cccnc1)c1ccccc1`, the inhibition was 24.3% (inactive). With `S=C(Nc1ccc(Br)cc1)NC1CCN(Cc2ccccc2)CC1`, the inhibition is 3.13% (inactive). For `O=C1c2ccccc2C(=O)N1CCC(c1ccccc1)c1ccco1` (centres undefined) the value was 22.6% (inactive). As for `CC1(C)C=Cc2c(ccc3c2OC[C@@H](c2ccc(O)cc2O)C3)O1`, the figure is 81.8% (active); as for `O=C(c1cc2ccccc2o1)N1CCN(Cc2ccccc2)CC1`, 12.6% (inactive); as for `Cc1cccc(NC(=S)NC23CN4CN(CN(C4)C2)C3)c1`, 1.34% (inactive).

Take `O=C1CSC(=S)N1c1ccc(O)cc1`: the inhibition was 11.4% (inactive).

`COC(=O)[C@@]1(C)[C@H]2C(=O)N(Cc3ccccc3)C(=O)[C@H]2[C@H]2CN=C(SCC3CC3)N21`: the inhibition was 28.2% (inactive). `C#CCN1C(=O)C(O)(CC(=O)c2cc(OC)ccc2OC)c2ccccc21` (centres undefined): the inhibition was 30% (inactive). As for `O=C(O)C1CCCN(CCC=C(c2ccccc2)c2ccccc2)C1` (centres undefined), the figure is 4.65% (inactive). Turning to `C/C(=N/NC(=O)CN1CCN(S(=O)(=O)c2ccc(Br)cc2)CC1)c1ccncc1`, the inhibition was 4.89% (inactive).

Take `CC(C)CNC(=O)COC(=O)c1ccccc1OCC(=O)Nc1ccc(Br)cc1`: the inhibition was -11.3% (inactive).

In the case of `CC(C)c1ccc(NC(=O)[C@@H](NC(=O)N2CC(=O)Nc3ccccc32)C(C)C)cc1`, the inhibition was 10.9% (inactive).

For `CC(C)CCNC(=O)c1ccc2c(Cl)c3c(nc2c1)CCC3`, the inhibition is 43.3% (inactive).

With `CCC(C)n1c(-c2cc(OC)c(OC)c(OC)c2)nc2nc3ccccc3nc21` (centres undefined), the inhibition is 19.1% (inactive).

Turning to `COc1ccc(N(CC(=O)Nc2ccc(C)cc2C)S(=O)(=O)c2ccccc2[N+](=O)[O-])c(OC)c1`, the inhibition was 19.7% (inactive). For `COc1ccc(CCNC(=O)CN(c2ccccc2)S(C)(=O)=O)cc1`, the inhibition is 10.1% (inactive). For `CCOC(=O)NC(=O)/C(C#N)=C\c1ccccc1` the value was 4.67% (inactive). For `S=C(NNC(=S)NC1CC2CCC1C2)NC1CC2C=CC1C2` (centres undefined) the value was 13.8% (inactive); for `C=CCn1c(Cn2nnc3ccccc32)nnc1SCC(=O)N/N=C/c1cc(Br)cc(OC)c1O`, 7.67% (inactive). As for `O=[N+]([O-])c1ccc(N=Cc2c(O)ccc3ccccc23)cc1`, the figure is 55.5% (active). As for `CCOC(=O)c1c(NC(=O)CCl)sc(C(=O)N(CC)CC)c1C`, the inhibition was 5.96% (inactive).

(Values after PubChem BioAssay AID463212 (Sanford-Burnham Center for Chemical Genomics, 2010).)
